In PubChem BioAssay (EPA / NIEHS):
Where “and” joins values, the source holds several entries; their conditions need not be identical. Identical values can stand only once. Records with an inconclusive call do not appear. Some compounds were tested as several samples or in several runs, with calls that do not always agree. Calls of active or inactive are those of the source. How the source made its calls, unless noted: active means hit-call score of the fitted dose curve at least 0.9, where 1 is the maximum; inconclusive means response in the unintended direction; inactive means score below 0.9.

Columns and labels:
[1] = Tanguay_ZF_120hpf_SOMI_legacy: (Legacy) Oregon State University Tanguay Lab 120 Hour Post-fertilization zebrafish Assay for Somite Malformation (AID 2283647)
Procedure, shortened: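 Tropical 5D wild-type zebrafish embryos, dechorionated with pronase at 4 hpf, were placed singly at 6 hpf and statically exposed until 120 hpf at 28C in 0.64% DMSO. Somite malformation was scored present/absent by brightfield microscopy versus DMSO.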

[2] = Tanguay_ZF_120hpf_PFIN_legacy: (Legacy) Oregon State University Tanguay Lab 120 Hour Post-fertilization zebrafish Assay for Pectoral Fin Malformation (AID 2283648);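 further: each larva judged yes or no for fin defect by brightfield with dead larvae skipped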
Procedure, shortened: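 Dechorionated Tropical 5D wild-type zebrafish embryos, one per well, statically exposed from 6 to 120 hpf at 28C with 0.64% DMSO final. Pectoral fin malformation scored present/absent by brightfield at 120 hpf; not scored in dead embryos.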

[3] = Tanguay_ZF_120hpf_CFIN_legacy: (Legacy) Oregon State University Tanguay Lab 120 Hour Post-fertilization zebrafish Assay for Caudal Fin Malformation (AID 2283649)
Procedure, shortened: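 Tropical 5D wild-type embryos, dechorionated with pronase at 4 hpf, were placed singly in wells at 6 hpf and statically exposed to compound at 28C until 120 hpf (0.64% DMSO). Caudal fin malformation was scored present/absent by brightfield microscopy.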

[4] = Tanguay_ZF_120hpf_PIG_legacy: (Legacy) Oregon State University Tanguay Lab 120 Hour Post-fertilization zebrafish Assay for Pigmentation Malformation (AID 2283650)
Procedure, shortened: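 Dechorionated Tropical 5D wild-type embryos, one per well from 6 hpf, statically exposed at 28C in the dark until 120 hpf, 0.64% DMSO final. Pigmentation scored present/absent by brightfield microscopy; dead embryos not scored; fitted versus DMSO.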

[5] = Tanguay_ZF_120hpf_CIRC_legacy: (Legacy) Oregon State University Tanguay Lab 120 Hour Post-fertilization zebrafish Assay for Circulatory Malformation (AID 2283651)
Procedure, shortened: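 Read-out: presence or absence of circulatory malformation at 120 hpf, scored by brightfield microscopy, fitted in the gain-of-signal direction against DMSO baseline. Wild-type 5D larvae were exposed from 6 hpf after enzymatic chorion removal.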

[6] = Tanguay_ZF_120hpf_SWIM_legacy: (Legacy) Oregon State University Tanguay Lab 120 Hour Post-fertilization zebrafish Assay for Swim Bladder Malformation (AID 2283654);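 further: swim bladder malformation in each larva scored yes or no under brightfield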
Procedure, shortened: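 Dechorionated wild-type Tropical 5D zebrafish embryos, one per well from 6 hpf, were statically exposed at 28C until 120 hpf in 0.64% DMSO. Swim bladder malformation scored as present/absent by brightfield microscopy; not scored in dead larvae.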

[7] = Tanguay_ZF_120hpf_TRUN_legacy: (Legacy) Oregon State University Tanguay Lab 120 Hour Post-fertilization zebrafish Assay for Truncated Body (AID 2283655)
Procedure, shortened: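 Tropical 5D wild-type embryos, dechorionated with pronase at 4 hpf, were placed singly in wells at 6 hpf and statically exposed at 28C until 120 hpf, final DMSO 0.64%. Truncated body was scored present/absent by brightfield microscopy.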

[8] = Tanguay_ZF_120hpf_NC_legacy: (Legacy) Oregon State University Tanguay Lab 120 Hour Post-fertilization zebrafish Assay for Notochord and Tail Malformation (AID 2283656)
Procedure, shortened: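 Dechorionated Tropical 5D wild-type zebrafish embryos, one per well from 6 hpf, statically exposed to 120 hpf at 28C in 0.64% DMSO final. Notochord distortion scored present/absent by brightfield; dead embryos excluded.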

[9] = read-out: matrix metalloproteinase-1 (MMP1), MMP1 (gene 4312); assay: LTEA_HepaRG_MMP1: Life Technologies and Expression Analysis (LTEA) Assay for matrix metalloproteinase-1 (MMP1) using HepaRG (AID 2283658; active means hit-call score of the fitted dose curve at least 0.9, where 1 is the maximum; inactive means score below 0.9); details: mRNA level, 48 h; actives raise or lower the signal
Procedure, shortened: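 Differentiated HepaRG cells, plated 48 h then switched to serum-free induction medium, were exposed in duplicate for 48 h to eight half-log concentrations up to 100 uM in 0.5% DMSO; MMP1 mRNA measured by qRT-PCR, normalized to ACTB, GAPDH, POLR2A.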

[10] = read-out: kallikrein-3 (KLK3), KLK3 (gene 354); assay: LTEA_HepaRG_KLK3: Life Technologies and Expression Analysis (LTEA) Assay for kallikrein-3 (KLK3) using HepaRG (AID 2283652; active means hit-call score of the fitted dose curve at least 0.9, where 1 is the maximum; inactive means score below 0.9); details: mRNA level, 48 h; actives raise or lower the signal
Procedure, shortened: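 Differentiated human HepaRG cells in serum-free induction medium exposed 48 h in duplicate, eight-point half-log series from 100 uM in 0.5% DMSO. KLK3 mRNA by qRT-PCR, normalised to ACTB, GAPDH, POLR2A; bidirectional fit versus DMSO.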

Measured: AC50

O=[N+]([O-])c1c(Cl)c(Cl)c(Cl)c(Cl)c1Cl
not listed: [9] | [10]
inactive: all other assays above

N#Cc1c(Cl)c(Cl)c(Cl)c(C#N)c1Cl
active: [7] 47.8 µM | [9] 13.3 µM
not listed: [10]
inactive: all other assays above

O=S1OCC2C(CO1)C1(Cl)C(Cl)=C(Cl)C2(Cl)C1(Cl)Cl (configuration not stated)
not listed: [8] | [9] | [10]
inactive: all other assays above

CCCN(CCOc1c(Cl)cc(Cl)cc1Cl)C(=O)n1ccnc1
active: [9] 69.2 µM
not listed: [10]
inactive: all other assays above

CC(C)(C)C(O)C(Oc1ccc(Cl)cc1)n1cncn1 (configuration not stated)
active: [1] 46 µM | [2] 47.2 µM and 33.2 µM and 39.7 µM | [3] 40.7 µM | [4] 44.2 µM and 47.8 µM | [5] 40.6 µM | [6] 47.1 µM | [7] 32.2 µM and 47.2 µM
inactive: [1] | [3] | [4] | [5] | [6] | [7] | [8]

Cc1[nH]c(=O)n(C(C)(C)C)c(=O)c1Cl
not listed: [10]
inactive: all other assays above

COP(=S)(OC)Oc1ccc([N+](=O)[O-])cc1
not listed: [9] | [10]
inactive: all other assays above

OCCOc1ccccc1
inactive: [1] | [2] | [3] | [4] | [5] | [6]

CCOC1Oc2ccc(OS(C)(=O)=O)cc2C1(C)C (configuration not stated)
not listed: [8]
inactive: all other assays above

COP(=O)(OC)OC=C(Cl)Cl
not listed: [7] | [9] | [10]
inactive: all other assays above

CC(C)N(C(=O)COc1nnc(C(F)(F)F)s1)c1ccc(F)cc1
not listed: [8] | [9] | [10]
inactive: all other assays above

Oc1cc(Cl)ccc1Oc1ccc(Cl)cc1Cl
not listed: [9] | [10]
inactive: all other assays above

CCCN(CCC)c1c([N+](=O)[O-])cc(C(F)(F)F)cc1[N+](=O)[O-]
not listed: [10]
inactive: all other assays above

O=S(=O)(O)C(F)(F)C(F)(F)C(F)(F)C(F)(F)C(F)(F)C(F)(F)C(F)(F)C(F)(F)F
inactive: [1] | [2] | [3] | [4] | [5] | [6] | [7] | [8]
active: [1] 33.8 µM | [2] 36 µM | [3] 12.2 µM | [4] 46.6 µM | [5] 42.5 µM | [7] 10.6 µM and 21.2 µM

ClC1C(Cl)C(Cl)C(Cl)C(Cl)C1Cl (configuration not stated)
not listed: [10]
inactive: all other assays above

CCC(C)(C)C(=O)OC1=C(c2ccc(Cl)cc2Cl)C(=O)OC12CCCCC2
not listed: [8] | [9] | [10]
inactive: all other assays above

Oc1ccc(Cl)cc1Cc1ccccc1
not listed: [9] | [10]
inactive: all other assays above

O=C(NC(=O)c1c(F)cccc1F)Nc1ccc(OC(F)(F)C(F)OC(F)(F)F)c(Cl)c1 (configuration not stated)
not listed: [9] | [10]
inactive: all other assays above

CC[C@H](C)[C@H]1O[C@]2(C=C[C@@H]1C)C[C@@H]1C[C@@H](C/C=C(\C)[C@@H](O[C@H]3C[C@H](OC)[C@@H](O[C@H]4C[C@H](OC)[C@@H](O)[C@H](C)O4)[C@H](C)O3)[C@@H](C)/C=C/C=C3\CO[C@@H]4[C@H](O)C(C)=C[C@@H](C(=O)O1)[C@]34O)O2 (tested in a mixture with another compound)
not listed: [9] | [10]
inactive: all other assays above

O=C(O)C(F)(F)C(F)(F)C(F)(F)C(F)(F)C(F)(F)C(F)(F)C(F)(F)F
not listed: [9] | [10]
inactive: all other assays above
